Several values for one entry are separate records, joined by “and”; a condition that tells them apart may be missing. Identical values can stand only once. Activity calls are given as the source filed them. The rule behind the calls is not given here.
What follows are molecules tested on Aerobactin synthetase IucA (Klebsiella pneumoniae hvKP1) (assay: IucA enzyme inhibition, primary screen, biochemical, Spectrum library (AID 1346200;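 note: 100% = wells without compound and 0% = wells lacking enzyme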)). Conditions: malachite green pyrophosphate, A620, at 8 µM, active compounds read low.

| Structure (SMILES) | activity remaining |
| --- | --- |
| N.N.O=C(O)C1(C(=O)O)CCC1.[Pt] | 94.6% (inactive) |
| C=C(NC(=O)C(=C)NC(=O)c1csc(C2=NC3c4csc(n4)C4NC(=O)c5csc(n5)C(C(C)(O)C(C)O)NC(=O)C5CSC(=N5)C(=CC)NC(=O)C(C(C)O)NC(=O)c5csc(n5)C3(CC2)NC(=O)C(C)NC(=O)C(=C)NC(=O)C(C)NC(=O)C(C(C)CC)NC2C=Cc3c(C(C)O)cc(nc3C2O)C(=O)OC4C)n1)C(N)=O (centres undefined) | 121% (inactive) |
| CCN(CC)CCNC(=O)c1cc(Br)c(N)cc1OC | 109% (inactive) |
| CC(C)=CCc1c2c(c(O)c3c(=O)c(O)c(-c4ccccc4)oc13)C=CC(C)(C)O2 | 110% (inactive) |
| C[n+]1cccc(C(=O)[O-])c1 | 92.7% (inactive) |
| COc1cc2c(cc1OC)-c1cc3ccc(OC)c(OC)c3c[n+]1CC2 | 97.8% (inactive) and 112% (inactive) |
| C=C1[C@H]2CC[C@@]3(C)[C@H](c4ccoc4)OC(=O)C[C@]13O[C@H]1C[C@H](O)C(C)(C)[C@H](CC(=O)OC)[C@]12C | 107% (inactive) |
| S=c1nc[nH]c2nc[nH]c12 | 120% (inactive) |
| Cc1cc(O)cc(O)c1C(=O)O | 113% (inactive) |
| COC(=O)[C@@H]1OC(=O)C2OC23[C@@]1(C)CCC1[C@]2(C)C(C[C@H](O)[C@]13C)C(C)(C)[C@H](OC(C)=O)C[C@@H]2OC(C)=O (some centres undefined) | 111% (inactive) |
| CC1(C)CC[C@@]2(C(=O)O)C(C1)C1=CCC3[C@@]4(C)CC[C@H](O)C(C)(C)C4CC[C@@]3(C)[C@]1(C)C[C@@H]2O (some centres undefined) | 99.8% (inactive) |
| CC(=O)O[C@H]1CC[C@@]2(C)C(=CC(=O)C3C4CCC(C(C)CCCC(C)C)[C@@]4(C)CCC32)C1 (some centres undefined) | 123% (inactive) |
| CO[C@H]1O[C@H](CO)C(O[C@@H]2OC(C(=O)O)[C@@H](O[C@H]3O[C@H](COS(=O)(=O)O)C(O[C@@H]4OC(C(=O)O)[C@@H](O[C@H]5O[C@H](CO)C(O[C@@H]6OC(C(=O)O)[C@@H](O[C@H]7O[C@H](COS(=O)(=O)O)C(O[C@@H]8OC(C(=O)O)=C[C@H](O)C8OS(=O)(=O)O)[C@H](O)[C@H]7NC(C)=O)[C@H](O)[C@H]6O)[C@H](O)[C@H]5NC(C)=O)[C@H](O)[C@H]4O)[C@H](O)[C@H]3NC(C)=O)[C@H](O)[C@H]2O)[C@H](O)[C@H]1NC(C)=O (some centres undefined) | 92.9% (inactive) |
| CC(=O)O[C@]1(C)CC[C@@]23CC1C(C)(C)[C@@H]2CC[C@H]3C | 102% (inactive) |
| CC(=O)OC(C)(C)[C@@H]1Cc2cc3ccc(=O)oc3cc2O1 | 95.5% (inactive) |
| COc1cc(/C=C/C(=O)/C=C(O)/C=C/c2ccc(O)c(OC)c2)ccc1O | 103% (inactive) |
| Clc1ccc(C(Cn2ccnc2)OCc2ccsc2Cl)c(Cl)c1 (centres undefined) | 109% (inactive) |
| CCN(CC)CCOC(=O)C(c1ccccc1)c1ccccc1 | 112% (inactive) |
| CCCc1nc2c(C)cc(-c3nc4ccccc4n3C)cc2n1Cc1ccc(-c2ccccc2C(=O)O)cc1 | 123% (inactive) |
| CCC[C@H](N[C@@H](C)C(=O)N1[C@H](C(=O)O)C[C@@H]2CCCC[C@@H]21)C(=O)OCC | 121% (inactive) |

| Structure (SMILES) | activity remaining |
| --- | --- |
| CC(=O)OCC(=O)[C@@]1(O)CCC2C3CCC4=CC(=O)CC[C@]4(C)C3[C@@H](O)C[C@@]21C (some centres undefined) | 85.9% (inactive) |
| COc1ccc2c(c1)O[C@@H]1COc3cc(OC)c(OC)cc3[C@@H]1C2=O | 111% (inactive) |
| O=C(O)c1ccc(S(=O)(=O)N(Cl)Cl)cc1 | 113% (inactive) |
| CC(=O)O[C@H]1CC[C@@]2(C)C(=CCC3C2CC[C@@]2(C)C3CC[C@@H]2C(C)CCCC(C)C)C1 (some centres undefined) | 124% (inactive) |
| C[n+]1c2cc(N)ccc2cc2ccc(N)cc21 | 111% (inactive) |
| C[C@@H]1CC2C3CCC4=CC(=O)C=C[C@]4(C)[C@@]3(F)[C@@H](O)C[C@]2(C)[C@@]1(O)C(=O)CO (some centres undefined) | 119% (inactive) |
| S=c1[nH]c2ccccc2s1 | 99.3% (inactive) |
| COc1ccc(C(C)=O)c(O)c1 | 83.8% (inactive) |
| CC1(C)C2C[C@@H](O)[C@]3(C)C(CC[C@@]4(C)[C@H](c5ccoc5)OC(=O)C5OC543)[C@@]2(C)C(=O)C[C@H]1O (some centres undefined) | 108% (inactive) |
| COc1ccc(CCN(C)CCCC(C#N)(c2ccc(OC)c(OC)c2)C(C)C)cc1OC (centres undefined) | 97.5% (inactive) |
| NCCOB(c1ccccc1)c1ccccc1 | 97.5% (inactive) and 103% (inactive) |
| COc1ccc2c(c1)[C@@]1(C)CCC(=O)C[C@H]1CC2 | 101% (inactive) |
| CCCCC(=O)O[C@H]1CCC2C3CCc4cc(O)ccc4C3CC[C@@]21C (some centres undefined) | 97.5% (inactive) |
| COc1c(-c2coc3cc4c(cc3c2=O)CC(O)C(C)(C)O4)ccc2c1C=CC(C)(C)O2 (centres undefined) | 112% (inactive) |
| COC(=O)CCC(C)C1CCC2C3CC[C@@H]4C[C@H](O)CC[C@]4(C)C3C[C@H](O)[C@]12C (some centres undefined) | 120% (inactive) |
| O=c1cc(-c2ccc(O)cc2)oc2cc(O[C@@H]3O[C@H](CO)[C@@H](O)[C@H](O)[C@H]3O[C@@H]3OC[C@](O)(CO)[C@H]3O)cc(O)c12 | 103% (inactive) |
| C[C@@H]1OC(O[C@H]2[C@H](OC(=O)[C@]34CCC(C)(C)CC3C3=CCC5[C@@]6(C)CC[C@H](OC7O[C@@H](C)[C@H](O[C@@H]8OC[C@@H](O)[C@H](O)[C@H]8O)[C@@H](O)[C@H]7O)C(C)(C)C6CC[C@@]5(C)[C@]3(C)CC4O)OC[C@H](O)[C@H]2O)[C@H](O)[C@H](O)[C@H]1O[C@@H]1O[C@H](CO)[C@@H](O)[C@H](O)[C@H]1O (some centres undefined) | 99.8% (inactive) |
| O=c1c(O)cccc2c([C@H]3Oc4cc(O)cc(O)c4C[C@@H]3O)cc(O)c(O)c12 | 99.4% (inactive) |
| CCCCCCCCCCCC[C@H](C(=O)O)[C@@H](C)C(=O)O | 115% (inactive) |

Source: PubChem BioAssay
